Calls of active or inactive are those of the source. Unless noted, no rule for the calls is given here.
Columns and labels:
[1] = tested on: Wnt5a (protein binding on small-molecule microarray); assay: small molecules binding Wnt5a protein – biophysical, small-molecule microarray, 635/667 nm fluorescence, primary screen (AID 1142); conditions: 635 nm fluorescence, higher = more signal;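 also: fluorescence read at 667 nm with signal to noise per printed feature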
[2] = ATP-based viability of Huh7 replicon cells – cell-based, CellTiter-Glo luminescence, basal, 48 h, cytotoxicity control for HCV replication inhibitor project, primary screen (AID 1143); conditions: higher = more signal, called active from +8 up or from −8 down;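 also: Huh7 hepatoma cells carrying a hepatitis C replication reporter with no stimulus; test concentration not given here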
[3] = Pseudomonas biofilm growth suppression – PAO1 strain, BacTiter-Glo luminescence, LB-PBS, primary screen (AID 1144); conditions: P. aeruginosa PAO1 biofilm, 12 h, higher = more signal
[4] = basal CRE-LacZ reporter activity in PC12 – cell-based, unstimulated, primary screen (AID 1145); conditions: no forskolin, luminescence, 4.5 h, higher = more signal, called active from +8 up or from −8 down
[5] = forskolin-driven CRE-LacZ activity in PC12 – cell-based, CRE-LacZ reporter, forskolin-stimulated, primary screen (AID 1146); conditions: luminescence, 4.5 h, higher = more signal, called active from +8 up or from −8 down;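 also: PC12 cells with 6xCRE LacZ reporter stimulated by forskolin 10 µM; beta-galactosidase reporter signal reflecting CREB driven transcription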
[6] = biological target: Streptavidin (Streptomyces avidinii) (UniProt P22629); assay: compounds binding control protein streptavidin – biophysical, small-molecule microarray, 635/667 nm fluorescence, artefact control for SMM compound annotation, primary screen (AID 1147); conditions: higher = more signal;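 also: signal reflects streptavidin binding to arrayed compounds as a control protein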
Streptavidin (Streptomyces avidinii), sequence (P22629 whole entry, looked up): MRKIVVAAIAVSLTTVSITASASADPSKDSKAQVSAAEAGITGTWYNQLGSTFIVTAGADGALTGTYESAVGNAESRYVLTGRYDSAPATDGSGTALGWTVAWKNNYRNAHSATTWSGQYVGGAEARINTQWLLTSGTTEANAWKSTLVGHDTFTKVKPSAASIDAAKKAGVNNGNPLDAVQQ

[7] = probe aInhba binding on compound microarray – biochemical, small-molecule microarray, 635/667 nm fluorescence, primary screen (AID 1148); conditions: higher = more signal;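 also: score merges 667nm spot fluorescence with signal-to-noise for antibody binding to printed compounds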
Torsin-1A (Homo sapiens) [8] = biological target: Torsin-1A (Homo sapiens) (UniProt O14656); assay: TOR1A wild-type binding on microarray – cell lysate, small-molecule microarray, lysate, 635/667 nm, primary screen (AID 1149); conditions: COS7 hTOR1A-WT lysate, 635 nm fluorescence, higher = more signal
Torsin-1A (Homo sapiens), sequence (O14656 whole entry, looked up): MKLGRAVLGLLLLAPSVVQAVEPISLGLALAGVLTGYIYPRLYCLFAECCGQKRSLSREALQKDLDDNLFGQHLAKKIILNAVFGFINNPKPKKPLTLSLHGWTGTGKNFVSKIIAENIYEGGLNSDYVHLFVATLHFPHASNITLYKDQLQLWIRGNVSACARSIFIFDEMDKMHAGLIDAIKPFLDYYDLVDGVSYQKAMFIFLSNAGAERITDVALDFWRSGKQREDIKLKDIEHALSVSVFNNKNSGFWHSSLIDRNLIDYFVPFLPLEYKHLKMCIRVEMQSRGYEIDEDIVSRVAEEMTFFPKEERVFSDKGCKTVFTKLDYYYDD

Torsin-1A (Homo sapiens) [9] = biological target: Torsin-1A (Homo sapiens) (UniProt O14656); assay: torsin A mutant lysate binding on microarrays – cell lysate, small-molecule microarray, COS7 lysate, 635/667 nm fluorescence, primary screen (AID 1150); conditions: COS7 hTOR1A mutant lysate, 635 nm fluorescence, higher = more signal;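 also: score pools 667 nm emission and signal to noise measuring lysate protein binding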
[10] = tested on: Sonic hedgehog protein (Shh); assay: Sonic hedgehog microarray binding compounds – biochemical, small-molecule microarray, 635/667 nm fluorescence, primary screen (AID 1151); conditions: 635 nm fluorescence, higher = more signal;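 also: Shh protein binding to compounds spotted on small-molecule microarray slides; score combines spot fluorescence intensity with signal-to-noise across triplicate slides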
[11] = optical density shifts of acrAB sulA E. coli – strain DRC41, OD650, 48 h, E. coli filamentation inducer project, primary screen (AID 1152); conditions: higher = more signal, called active from +8 up or from −8 down;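 also: E. coli MC1000 strain DRC41 lacking acrAB efflux pump and sulA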
[12] = probe aLefty1 binding on compound microarray – biochemical, small-molecule microarray, 635/667 nm fluorescence, primary screen (AID 1153); conditions: higher = more signal;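 also: score merges spot fluorescence with signal-to-noise ratio from the scanned slide images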
[13] = plasmodial surface anion channel blockers, osmotic lysis – cell-based, P. falciparum Indochina, OD700, 1 h, primary screen (AID 1154); conditions: P. falciparum Indochina infected RBC osmotic lysis, higher = more signal, called active from +8 up or from −8 down
[14] = plasmodial surface anion channel blockers, osmotic lysis – cell-based, P. falciparum Indochina, OD700, 2 h, primary screen (AID 1155);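 also: lysis reports solute entry through the parasite surface anion channel PSAC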; conditions: P. falciparum Indochina infected erythrocytes, higher = more signal, called active from +8 up or from −8 down
[15] = changes in parasitized red cell lysis, either direction – P. falciparum Indochina, OD700, 3 h, PSAC antagonist project, primary screen (AID 1156); conditions: P. falciparum-infected erythrocytes, osmotic lysis, higher = more signal, called active from +8 up or from −8 down
[16] = plasmodial surface anion channel blockers, osmotic lysis – cell-based, P. falciparum Indochina, OD700, 18 h, primary screen (AID 1157); conditions: P. falciparum Indochina infected erythrocytes, osmotic lysis OD700, 18 h; higher = more signal, called active from +8 up or from −8 down
[17] = S6 kinase pathway phospho-S6 level changes – cell-based, A549, cytoblot, luminescence, serum-stimulated, primary screen (AID 1158); conditions: 5 h, higher = more signal;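 also: serum-stimulated A549 lung adenocarcinoma cells; signal is phosphorylated S6 detected by cytoblot immunostaining with HRP secondary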
[18] = biological target: NADPH oxidase 2 (Homo sapiens) (UniProt P04839); assay: compounds shifting NOX2 Amplex Red fluorescence – cell-based, HEK293-NOX2, PMA-stimulated, NOX inhibitor project, primary screen (AID 1159); conditions: 45 min, higher = more signal, called active from +8 up or from −8 down; also: test concentration not given here
NADPH oxidase 2 (Homo sapiens), sequence (P04839 whole entry, looked up): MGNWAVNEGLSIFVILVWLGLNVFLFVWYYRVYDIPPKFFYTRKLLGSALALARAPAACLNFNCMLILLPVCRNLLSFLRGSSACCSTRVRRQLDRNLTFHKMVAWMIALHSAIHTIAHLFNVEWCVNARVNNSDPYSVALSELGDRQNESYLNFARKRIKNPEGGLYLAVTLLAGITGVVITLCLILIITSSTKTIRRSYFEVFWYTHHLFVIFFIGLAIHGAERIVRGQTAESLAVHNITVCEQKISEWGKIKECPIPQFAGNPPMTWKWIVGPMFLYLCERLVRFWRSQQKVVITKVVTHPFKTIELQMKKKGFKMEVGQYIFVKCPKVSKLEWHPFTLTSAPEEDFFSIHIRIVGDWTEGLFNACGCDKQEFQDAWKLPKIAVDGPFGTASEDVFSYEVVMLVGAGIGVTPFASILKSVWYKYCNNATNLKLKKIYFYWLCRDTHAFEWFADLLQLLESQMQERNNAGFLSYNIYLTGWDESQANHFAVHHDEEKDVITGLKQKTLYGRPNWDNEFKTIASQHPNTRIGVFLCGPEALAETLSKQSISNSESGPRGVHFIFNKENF

[19] = biological target: NADPH oxidase 4 (Homo sapiens) (UniProt Q9NPH5); assay: compounds shifting NOX4 Amplex Red fluorescence – cell-based, HEK293-NOX4, tetracycline-induced, NOX inhibitor project, primary screen (AID 1160); conditions: HEK293-NOX4, Amplex Red H2O2 fluorescence, 45 min; higher = more signal, called active from +8 up or from −8 down
NADPH oxidase 4 (Homo sapiens), sequence (Q9NPH5 whole entry, looked up): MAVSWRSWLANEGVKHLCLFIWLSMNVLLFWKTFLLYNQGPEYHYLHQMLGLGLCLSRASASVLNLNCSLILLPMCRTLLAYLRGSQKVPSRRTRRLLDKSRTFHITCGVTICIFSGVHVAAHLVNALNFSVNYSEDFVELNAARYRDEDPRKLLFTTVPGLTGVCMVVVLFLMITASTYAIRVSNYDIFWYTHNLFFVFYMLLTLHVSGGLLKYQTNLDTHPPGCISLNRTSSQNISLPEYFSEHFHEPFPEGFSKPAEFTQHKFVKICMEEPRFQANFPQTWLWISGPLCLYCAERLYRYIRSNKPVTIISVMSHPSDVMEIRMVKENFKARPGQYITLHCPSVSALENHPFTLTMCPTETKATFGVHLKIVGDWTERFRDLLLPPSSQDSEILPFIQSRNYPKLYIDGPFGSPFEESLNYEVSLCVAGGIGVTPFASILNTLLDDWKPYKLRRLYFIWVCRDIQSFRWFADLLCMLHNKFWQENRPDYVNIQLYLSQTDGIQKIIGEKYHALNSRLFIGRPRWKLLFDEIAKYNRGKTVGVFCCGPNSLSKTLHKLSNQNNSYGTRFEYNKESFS

[20] = biological target: NADPH oxidase 5 (Homo sapiens) (UniProt Q96PH1); assay: compounds shifting NOX5 Amplex Red fluorescence – cell-based, HEK293-NOX5, NOX inhibitor project, primary screen (AID 1161); conditions: HEK293-NOX5, ionomycin, 45 min, higher = more signal
NADPH oxidase 5 (Homo sapiens), sequence (Q96PH1 whole entry, looked up): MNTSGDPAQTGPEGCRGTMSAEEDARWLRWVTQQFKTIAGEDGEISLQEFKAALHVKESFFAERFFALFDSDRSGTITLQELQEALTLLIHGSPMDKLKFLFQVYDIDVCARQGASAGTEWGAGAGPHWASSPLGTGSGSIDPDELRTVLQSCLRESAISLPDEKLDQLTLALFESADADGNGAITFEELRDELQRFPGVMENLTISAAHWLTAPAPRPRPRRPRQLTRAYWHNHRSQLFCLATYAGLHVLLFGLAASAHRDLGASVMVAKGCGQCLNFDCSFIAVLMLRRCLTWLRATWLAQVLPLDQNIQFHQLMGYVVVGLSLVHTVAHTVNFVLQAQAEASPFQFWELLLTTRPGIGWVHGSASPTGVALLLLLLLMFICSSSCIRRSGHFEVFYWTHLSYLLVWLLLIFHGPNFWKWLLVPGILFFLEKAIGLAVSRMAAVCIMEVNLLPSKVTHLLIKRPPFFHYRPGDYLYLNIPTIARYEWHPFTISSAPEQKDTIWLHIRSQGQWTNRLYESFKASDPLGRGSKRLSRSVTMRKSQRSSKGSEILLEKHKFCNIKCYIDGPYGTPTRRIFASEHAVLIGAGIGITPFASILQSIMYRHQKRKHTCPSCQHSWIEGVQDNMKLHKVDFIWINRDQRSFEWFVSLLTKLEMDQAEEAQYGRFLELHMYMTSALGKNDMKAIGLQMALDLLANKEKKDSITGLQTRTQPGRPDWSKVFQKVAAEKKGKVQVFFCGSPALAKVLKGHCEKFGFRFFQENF

Row | Compound | composite z-score [1] | z-score [2] | z-score [3] | z-score [4] | z-score [5] | composite z-score [6] | composite z-score [7] | composite z-score (Torsin-1A (Homo sapiens) [8]) | composite z-score (Torsin-1A (Homo sapiens) [9]) | composite z-score [10] | z-score [11] | composite z-score [12] | z-score [13] | z-score [14] | z-score [15] | z-score [16] | z-score [17] | z-score [18] | z-score [19] | z-score [20]
1 | O=C(NCCO)C1=C[C@H](Oc2ccccc2I)[C@@H](O)[C@H](NCc2ccc(F)cc2)C1 | 0.273 | -2.8 (inactive) | 0.148 (inactive) | 4.56 (inactive) | 0.925 (inactive) | -0.743 | -0.197 | 0.693 | 1 | 2.08 | -1.76 (inactive) | -0.338 | 5.38 (inactive) | 1.82 (inactive) | 1.33 (inactive) | 1.11 (inactive) | 0.436 | 0.71 (inactive) | -0.89 (inactive) | -3.29
2 | O=C1NC(=O)C2C1C=CC(C(O)c1ccc(F)cc1)N2Nc1ccccn1 (stereo not given) | -0.138 | 0.74 (inactive) | -1.36 (inactive) | -0.136 (inactive) | 0.0662 (inactive) | -0.0345 | -0.0645 | 0.286 | 0.0123 | 0.123 | -1.99 (inactive) | 0.0378 | 1.02 (inactive) | 1.23 (inactive) | -0.02 (inactive) | 0.753 (inactive) | -0.727 | -1.01 (inactive) | -2.92 (inactive) | -2.12
3 | C=CCC(OC(C)=O)[C@@H]1[C@@H](N(Cc2ccc(-c3cccc(C(F)(F)F)c3)o2)C(=O)Cc2ccc(F)cc2)c2cc(OCCCO)ccc2N1C(=O)c1ccc2ccccc2c1 (stereo not given in full) | -0.314 | -0.376 (inactive) | -0.25 (inactive) | 0.279 (inactive) | 0.914 (inactive) | -0.488 | -0.2 | -0.954 | -0.244 | 0.718 | -0.353 (inactive) | 0.0732 | 0.05 (inactive) | -0.213 (inactive) | 0.337 (inactive) | 0.161 (inactive) | 0.531 | -2.05 (inactive) | 0.631 (inactive) | 0.0399
4 | C=CCC(OC(C)=O)[C@@H]1[C@@H](N(Cc2ccc(-c3ccccc3)cc2)C(=O)c2ccc(-c3ccccc3)cc2)c2cc(OCCCO)ccc2N1C(=O)c1ccc2ccccc2n1 (stereo not given in full) | -0.0949 | 0.115 (inactive) | 0.196 (inactive) | 0.992 (inactive) | 0.705 (inactive) | 0.21 | 0.333 | -0.178 | 0.342 | 0.767 | 0.803 (inactive) | 0.026 | 0.135 (inactive) | 0.078 (inactive) | -0.452 (inactive) | -0.033 (inactive) | 0.364 | 1.18 (inactive) | 1.33 (inactive) | 1.17
5 | COCCOC(=O)N1C(=O)[C@@]2(c3cc(C#CCNC(N)=O)ccc31)[C@H](C(=O)NC[C@H](O)c1ccccc1)[C@H]1C(=O)O[C@H](c3ccccc3)[C@H](c3ccccc3)N1[C@@H]2c1ccc(OCCO)cc1 | 0.0906 | -0.8 (inactive) | -0.297 (inactive) | -0.606 (inactive) | -0.965 (inactive) | 0.516 | -0.192 | 0.131 | 0.219 | 0.783 | -0.242 (inactive) | 0.278 | 2.83 (inactive) | 0.757 (inactive) | 0.742 (inactive) | 0.581 (inactive) | 0.457 | 2.5 (inactive) | 1.01 (inactive) | -0.677
6 | COC(=O)[C@@H]1N=C(c2ccc(OCCCO)cc2)O[C@@H]1c1ccccc1CN=[N+]=[N-] | -0.257 | -1.04 (inactive) | -0.245 (inactive) | -0.268 (inactive) | 0.0126 (inactive) | 0.551 | 0.177 | -1.73 | -0.938 | 0.0121 | 0.664 (inactive) | 0.881 | 25 (active) | 9.39 (active) | -0.5 (inactive) | 1.33 (inactive) | -0.239 | -0.817 (inactive) | 0.827 (inactive) | 0.0949
7 | C[N+](C)(C)CCCCCCNC(=O)[C@@H]1C[C@@H]2C(=O)N[C@@H](Cc3ccccc3)C(=O)N2[C@@H]1c1ccc(O)cc1 | 0.42 | -0.267 (inactive) | -0.409 (inactive) | -0.805 (inactive) | -0.327 (inactive) | -0.0442 | -0.0039 | 1.26 | 0.984 | 2.07 | 0.38 (inactive) | 0.286 | 3.42 (inactive) | 0.0655 (inactive) | -0.406 (inactive) | 0.0311 (inactive) | -0.491 | 0.627 (inactive) | 0.203 (inactive) | 0.0921
8 | COC(=O)[C@@]1(Cc2ccc(F)cc2)[C@H]2c3cc(C(=O)N(C)C)n(CCN4CCOCC4)c3C[C@H]2CN1C(=O)c1ccccc1 | 0.483 | -1.02 (inactive) | 0.263 (inactive) | -0.372 (inactive) | 0.823 (inactive) | 1.36 | 0.17 | 2.73 | 2.17 | -0.976 | -1.43 (inactive) | 0.865 | -0.64 (inactive) | -0.738 (inactive) | 0.922 (inactive) | -1.9 (inactive) | 0.537 | 0.482 (inactive) | 0.523 (inactive) | -0.757
